High-throughput results as filed in PubChem.
An excerpt weighted towards active compounds, which were near 11% of everything screened.
Pf growth 48h: inhibits P. falciparum growth in the first generation, 48 h. Potency, µM (doses to about 28.7 µM), inactives show at the highest dose activity change, negative = inhibition, hits mostly inhibitors. actives 5.9% (n = 310,000). AID 504832. P. falciparum luciferase growth in erythrocytes, 48 h; also: % is scaled to controls: 0 for no effect and ±100 for the full control effect
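Cell-based growth assay: transgenic P. falciparum expressing firefly luciferase, cultured in red cells within RPMI 1640 containing 0.5% w/v Albumax, 24 mM bicarbonate and gentamycin. A drop in luciferase activity indicates inhibition.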
Sm TGR block: blocks Schistosoma mansoni thioredoxin glutathione reductase; Potency, µM (highest dose often 114 µM), inactives show at the highest dose activity change, negative = inhibition, hits mostly inhibitors; purified TGR, DTNB reduction, TNB absorbance 405 nm; actives 3% (n = 360,000); AID 485364; Q962Y6; also: % is scaled to controls: 0 for no effect and ±100 for the full control effect; nearly all actives have a fitted effect of over 60% in size
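Kinetic colorimetric format: TGR-catalysed, NADPH-driven DTNB reduction monitored via TNB absorbance. Enzyme dispensed at 20 nM; compound exposure 15 min at room temperature before reaction start.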
AMA1 RON2 block: disrupts binding of P. falciparum AMA1 to RON2. AlphaScreen AMA1-biotinylated RON2 peptide binding. Potency, µM (titrated, usually from 58.2 µM), inactives show at the highest dose activity change, negative = inhibition, most hits filed as inhibitors. actives 0.2% (n = 360,000). AID 720542;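 also: 0% = vehicle wells and -100% = peptide control; nearly all actives have a fitted effect of over 45% in size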
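AMA1 (3D7) with his tag at 25 nM final met compounds first, then biotinylated RON2 peptide at 25 nM; detection used donor plus acceptor beads, 10 µg/mL apiece, read by AlphaScreen after 30 min at room temperature.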
NS1 function inh: blocks influenza NS1 protein function; AID 2326; Potency, µM (highest dose often 46.1 µM), for inactives: at the top dose activity, positive = more growth; actives 0.4% (n = 270,000); calls by dose curve; also: actives are rising curves; nearly all actives have a fitted effect of over 50% in size
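In this qHTS, NS1 from influenza A is expressed in budding yeast, where it slows growth. Cells are switched from glucose to 2% galactose medium (pH 6.0, -URA), treated with compound, and growth recovery is read at OD600.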
Pf growth 96h: P. falciparum growth inhibition at 96 hour, primary screen for plastid delayed-death inhibitors; P. falciparum luciferase reporter growth, 96 h; Potency, µM (doses to about 28.7 µM), for inactives: at the highest dose activity change, negative = inhibition, most hits filed as inhibitors; actives 6.9% (n = 320,000); AID 504834; also: % is scaled to controls: 0 for no effect and ±100 for the full control effect
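Cell-based qHTS: luciferase-tagged P. falciparum in erythrocytes (2% hematocrit, 0.05% parasitemia final) incubated with compounds for 96 hours, 37 C, 5% CO2; luciferase detection reagent then added and luminescence measured.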
* hit, by the source's call; u = inconclusive; x = not tested or not shown; [ ] = remark or other dose. Unless noted, calls follow the shape of the dose curve; as a rule, active = well fitted curve in the direction sought with a large enough effect; inconclusive = small, poorly fitted or top-dose-only effect, or another doubt; inactive = no such curve, though single readings can be large; an effect the other way counts as inactive or inconclusive. Potency is read from the fitted curve at half-maximal effect.

SMILES	Pf growth 48h	Sm TGR block	AMA1 RON2 block	NS1 function inh	Pf growth 96h
CNC1(C)C2CCC(C2)C1(C)C (stereo not given)	-12%	x	x	3%	6µM*
CCOC(=O)C1CCN(C(=O)CCc2c(C)nc3cc(-c4ccc(OC)cc4OC)nn3c2C)CC1	13µM*	-1%	8%	x	u
COc1ccc(-n2nc(C(=O)NCC(=O)N3CCC4(CC3)OCCO4)c3ccccc3c2=O)cc1	5%	-12%	2%	-13%	3%
Cc1cc(-c2cc(C(=O)Nc3ccccc3)on2)nc(NCC2CC2)n1	x	x	18%	x	x
COC(=O)c1cc(OC)c(OC)cc1NC(=O)CC1CCCCC1	10µM*	-1%	0%	-8%	19%
CC1CCCCN1S(=O)(=O)c1ccc(NC(=O)c2ccco2)cc1 (stereo not given)	x	-11%	5%	-52%	13µM*
COc1ccc(N(C(=O)c2csnn2)C(C(=O)NC2CCCC2)c2cccs2)cc1 (stereo not given)	-9%	-1%	6%	-1%	1.5µM*
CCSc1nc2cc(OC)c(OC)cc2c(=O)n1CCc1ccccc1	x	-2%	1%	3%	u
CC(=O)Nc1cc2c(=O)n(Cc3ccccc3)c(C)nc2cc1N1CCOCC1	-6%	6.3µM*	23%	-2%	12%
CCN(CC)c1ccc(NC2CC(=O)N(CCc3ccc(OC)cc3)C2=O)cc1 (stereo not given)	4.7µM*	10µM*	-20%	8%	1.9µM*
O=C(CSCc1ccc([N+](=O)[O-])cc1)Nc1ccc(S(=O)(=O)N2CCCCCC2)cc1	u	4%	-7%	12%	10µM*
O=C1c2ccc3c4c(ccc(c24)C(=O)N1c1cccc(O)c1)CC3	12%	-9%	13%	x	31%
O=c1[nH]c(-c2ccncc2)nc2ccccc12	33%	0%	-13%	-89%	7.4µM*
Cc1ccc(NC(=O)CSc2nnc(-c3ccco3)c(-c3ccco3)n2)cc1	-12%	u	-15%	-5%	u
Cc1cccc(CN2CCC(CNC(=O)Cn3ncc4c([nH]c5ccccc54)c3=O)CC2)c1	u	-3%	-8%	0%	u
Cc1cc(C)nc(N2CCC(C(=O)NC3CC3)CC2)n1	u	5%	-1%	-10%	u
CN(C)C(=O)N(CCCN1CCOCC1)Cc1cccc2ccccc12	-10%	-10%	-6%	3%	-6%
Cc1cc(=O)[nH]c2nnc(SCc3ccc(C(F)(F)F)cc3)n12	x	8%	x	x	x
O=C(/C=C/c1ccccc1)Nn1cnnc1	31%	3%	-10%	2%	15µM*
Cc1cccn2c(=O)c(C=O)c(Nc3ccccc3)nc12	38%	0%	4%	-10%	44%
C/C=C(\C)C(=O)OC1c2c(ccc3ccc(=O)oc23)OC(C)(C)C1OC(C)=O (stereo not given)	8.3µM*	-25%	-5%	-3%	u
Cc1cc2oc(C(=O)N(Cc3ccccc3)c3ccccn3)cc(=O)c2cc1Cl	-7%	-2%	1%	-18%	3%
COc1cc(/C=C2\C(=O)N(c3ccccc3)N=C2C)ccc1Oc1ccc([N+](=O)[O-])cc1[N+](=O)[O-]	-17%	14µM*	-28%	10%	10µM*
CN(C)C(=O)COc1ccc(Br)cc1	15%	-4%	3%	3%	9%
O=C(CC(Cc1ccccc1)C(=O)O)Nc1ccccc1 (stereo not given)	34%	-3%	-1%	1%	185%
SMILES	Pf growth 48h	Sm TGR block	AMA1 RON2 block	NS1 function inh	Pf growth 96h
Cc1ccc(S(=O)(=O)N2CCC(=O)N(C(CO)Cc3ccccc3)CC2)cc1 (stereo not given)	u	-11%	41%	-4%	-5%
O=C(NCc1ccccc1)c1cccc2c1C(=O)c1ccc(/C=C/c3ccccc3)cc1S2(=O)=O	x	x	-4%	x	x
O=C(Cn1nnc(-c2ccc(F)cc2)n1)Nc1cccc(S(=O)(=O)N2CCCC2)c1	u	6%	-4%	x	13µM*
COc1ccc(-n2cc(CNCCCn3ccnc3)c(-c3ccccc3Cl)n2)cc1	1.5µM*	u	-8%	1%	20%
COc1ccc(N=C2S/C(=C\c3ccc(Cl)c([N+](=O)[O-])c3)C(=O)N2CCN(C)C)cc1	-28%	0%	14µM*	6%	-6%
O=C(CCCCn1c(=O)c2ccccc2n(Cc2ccccc2)c1=O)NC1CCN(Cc2ccccc2)CC1	5.9µM*	0%	-3%	x	-10%
Cc1ccccc1Cn1c(-c2ccc(=O)[nH]c2)nc2ccccc21	12µM*	-3%	8%	12%	7.4µM*
Cc1ccc(NC(=O)CNc2cccc(S(=O)(=O)N3CCOCC3)c2)cc1F	10µM*	5%	7%	x	6.6µM*
Nc1cccc(-c2cnc3ccccc3n2)c1	213%	1%	-1%	3%	-13%
CC(/C=N/NC(=O)c1cnccn1)=C\c1ccco1	88%	28µM*	45%	-2%	45%
Cc1ccccc1NC(=O)/C(C#N)=C/c1ccc(Cl)cc1Cl	x	0%	x	x	x
CCOc1cc(N2CCOCC2)c(OCC)cc1NC(=O)COc1cccc(CC)c1	10µM*	-6%	-5%	x	u
COc1ccc(S(=O)(=O)N(C)C)cc1NCC(=O)Nc1cccc2ccccc12	x	x	-22%	x	x
O=[N+]([O-])c1cc(-c2csc(NC(CO)c3nc4ccccc4n3CCOCCO)n2)ccc1Cl (stereo not given)	x	x	37%	x	x
COc1ccc(S(=O)(=O)N2CCOC23CCN(S(=O)(=O)c2ccc(F)cc2)CC3)cc1	u	-6%	-8%	x	u
Oc1ccccc1-c1cc(C(F)(F)F)[nH]n1	u	-10%	x	-128%	9.3µM*
O=C(CN1CSCC1=O)N1CCN(S(=O)(=O)c2cc(C(F)(F)F)ccc2Cl)CC1	u	1%	2%	x	3%
COc1cc(O)c(C(CC(=O)N2CCN(c3ccccc3)CC2)c2cc(OC)c(OC)c(OC)c2)c(OC)c1 (stereo not given)	12µM*	-4%	26%	-11%	10µM*
COc1cccc(-c2nn(-c3ccc(C)cc3)cc2C(=O)NCC2CCCO2)c1 (stereo not given)	u	1%	-11%	x	-23%
O=C(Nc1cccc(NC(=O)c2cncc(Br)c2)c1)c1cncc(Br)c1	3.7µM*	3%	9%	18%	u
O=C(NC(CC(=O)N1CCN(c2ccc([N+](=O)[O-])cc2)CC1)c1ccccc1)c1ccccc1Cl (stereo not given)	u	1%	-2%	14%	12µM*
O=Cc1ccc(Oc2ncccn2)cc1	u	12%	1%	x	34%
CCOC(=O)C1=C(C)NC(SCC(=O)Nc2nc(C)cs2)=C(C#N)C1c1cccs1 (stereo not given)	2.1µM*	-3%	x	6%	u
CCN(Cc1ccccc1)C(=O)Cn1cc(S(=O)(=O)Cc2cccc(Cl)c2)c2ccccc21	x	4%	x	x	x
